Calls of active or inactive are those of the source.

The test system of one test is Neuregulin-1 EGF-like domain. The experiment in a line: binders of neuregulin-1 EGF-like domain, primary screen, biochemical, small-molecule microarray, 635 nm fluorescence (AID 1081).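 Also: binding of the protein to compounds printed on small-molecule microarray slides.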 The note with it: small-molecule microarray binding, higher = more signal.
`O=C1C[C@@](C(=O)NCc2ccccc2)(c2ccc([N+](=O)[O-])cc2)[C@@H](c2ccc(CO)cc2)N1CC12CC3CC(CC(C3)C1)C2` came in with a composite z-score of 1.27.

For the compound `COC(=O)c1c(CC[C@@H](CO)NC(=O)N[C@H](Cc2ccccc2)Cn2cc(-c3ccccn3)nn2)oc(C(C)=O)c1C(=O)OC`, the composite z-score was found to be 1.09.

With `COC(=O)[C@]1(CCC(=O)OC(C)(C)C)N=C(c2ccc(OCCCO)cc2)O[C@@H]1c1ccccc1`, the composite z-score turned out to be 1.14.

System in the next test: not listed separately
The experiment in a line: FRG1 promoter luciferase signal modulators, primary screen, FRG1 inhibition for FSHD, cell-based, C2C12 myotubes, firefly/Renilla luciferase, luminescence (AID 1084). The settings on record: higher = more signal, called active from +8 up or from −8 down.
Regarding `CC#CC(=O)Oc1ccc(Br)cc1C=CC(=O)OCC`, the z-score is 0.128 (inactive).

Take `CCCC(=O)N(CCc1c[nH]c2ccccc12)[C@@H]1CC(C(=O)NCCO)=C[C@H](Oc2c(I)cc(CO)cc2OC)[C@H]1O`: the z-score is -0.667 (inactive).

Consider `COCCOC(=O)N1C(=O)[C@@]2(c3ccccc31)[C@H](C(=O)N1CCCCCCC1)[C@H]1C(=O)O[C@H](c3ccccc3)[C@H](c3ccccc3)N1[C@@H]2c1ccc(OCCO)cc1`, for which the z-score was -1.64 (inactive).

Take `CCOC(=O)C[C@H]1[C@H](OC(=O)c2cc3ccccc3oc2=O)[C@@H](NC(=O)CC(C)C)c2cc(OCCCO)ccc2N1C(=O)c1ccccc1`: the z-score is -0.332 (inactive).

As to `O=C1OCC=C[C@H]2OC34C=CCN(CCN5CCOCC5)C(=O)[C@H]3N(CCO)C(=O)[C@@H]4[C@@H]12` (some centres undefined), the z-score is 1.02 (inactive).

Turning to `COCC(=C=CC[C@H](O)c1cccc(OCCO)c1)CCO`, the z-score was 1.02 (inactive).

Consider `C#CCN1[C@H](/C=C/C2CC2)[C@H](Cc2ccccc2)OC(=O)[C@@H]1Cc1ccccc1`, for which the z-score was -4.01 (inactive).

Take `O[C@@H](Cc1ccccc1)[C@@H](/C=C/C1CC1)NCc1cccc(Cl)c1`: the z-score was -0.715 (inactive).

Turning to `C=C(/C(=C/C[C@H](OC(C)=O)c1ccc(OCCO)cc1)c1cc(C(=O)OC)ccc1OC)C(C)C`, the z-score was -0.863 (inactive).

As to `CCCC[C@@H]1C[C@H]1[C@@H](NC(=O)c1cccnc1)c1ccc(Cl)cc1`, the z-score is 0.188 (inactive).

With `CC(C)[C@@H](C(=O)O)n1cc(C2(O)CCCCC2)nn1`, the z-score was 0.356 (inactive).

As for `CC(C)CCC[C@@H](C)[C@H]1CC[C@@]2(C)C3=C(CC[C@]12C)[C@@]1(C)CC[C@H](OC(=O)c2ccc(C(F)(F)F)nc2)C(C)(C)C1CC3` (some centres undefined), the z-score was -1.46 (inactive).

Take `O=C1O[C@@H](c2ccccc2)[C@@H](c2ccccc2)N2[C@@H](c3ccc(OCCO)cc3)[C@]3(C(=O)Nc4ccc(C#CC5=CCCCC5)cc43)[C@@H](C(=O)N3CCCCCCC3)[C@H]12`: the z-score was 1.75 (inactive).

For the compound `CC(C)NC(=O)[C@@]1(Cc2ccccc2I)c2ccccc2C(=O)N(Cc2ccccc2Cl)[C@H]1c1ccc(CO)cc1`, the z-score is -2.18 (inactive).

As to `COc1ccc([Si](C)(C)[C@H]2[C@H](CCO)O[C@@]3(C(=O)N(Cc4ccccc4)c4ccc(N5CCCCC5=O)cc43)[C@@H]2C)cc1`, the z-score is -2.44 (inactive).

With `COc1ccc([C@H]2C[C@H]3C(Br)=C[C@@]2(CO)C(=O)[C@]32CO2)cc1`, the z-score is 1.26 (inactive).

Turning to `CO[C@H]1O[C@H](CO)[C@@H](OC(=O)Nc2ccc(Oc3ccccc3)cc2)[C@H](OC(=O)Nc2ccc3c(c2)OCO3)[C@@H]1OC(=O)Nc1ccc2c(c1)OCO2`, the z-score is -0.0746 (inactive).

Regarding `O=C(NC1CC1)[C@@H]1c2ccccc2C(=O)N(C2Cc3ccccc3C2)[C@H]1c1ccc(CO)cc1`, the z-score is -0.838 (inactive).

In the case of `CC(C)=CCCC(C)=CC(O)C1C=CC2C(=O)N(c3ccccc3)C(=O)C2N1Nc1ccc(C(C)C)cc1` (centres undefined), the z-score is 0.821 (inactive).

Turning to `C=CC[C@]1(C(N)=O)N=C(c2ccc(OCCCO)cc2)O[C@H]1c1ccccc1`, the z-score was -1.59 (inactive).

For the compound `COc1cc2c(cc1O)C(c1cccs1)N(Cc1cccc(OC(F)(F)F)c1)CC2` (centres undefined), the z-score is -0.79 (inactive).

For the compound `C=C(CCCC)C(=O)CC[C@@H](OC(C)=O)c1ccc(CO)o1`, the z-score was 0.514 (inactive).

Take `O=C(CS)NCCCCCNC(=O)[C@H]1C[C@H]2C(=O)NCC(=O)N2[C@H]1c1ccc(O)cc1`: the z-score is 1.41 (inactive).

`COC(=O)[C@H](Cc1ccccc1)N[C@H](/C=C/C1CC1)[C@@H](O)Cc1ccccc1`: the z-score was -1.72 (inactive).

With `C=C(CCCC)C(=O)CC[C@H](OC(=O)c1cccnc1)c1ccc(OCCO)cc1`, the z-score was -0.916 (inactive).

In the case of `O=C1O[C@@H](c2ccccc2)[C@@H](c2ccccc2)N2[C@@H](c3ccccc3OCCO)[C@]3(C(=O)Nc4ccc(C#CC5(O)CCCCCC5)cc43)[C@@H](C(=O)N3CCN(c4ncccn4)CC3)[C@H]12`, the z-score is -2.4 (inactive).

Values taken from PubChem BioAssay.
